The values below come from PubChem BioAssay (NCATS).

Results filed as inconclusive are left out. The source made the active and inactive calls. Calls follow the shape of the dose curve; as a rule, active = well fitted cell-killing curve with a large enough effect; inconclusive = small, poorly fitted or top-dose-only effect, or effect the other way; inactive = no such curve, though single readings can be large or run the other way.
Potency is read from the fitted curve at half-maximal effect.

The nature of the assay: Quantitative High-Throughput drug screen in 47 multiple myeloma cell lines against the NCATS MIPE library collection: Karpas25_ECACC cell viability assay (AID 1918968; also: nearly all actives have a fitted effect of over 35% in size). The note with it: Karpas25 myeloma viability, CellTiter-Glo ATP, 48 h; series mostly up to 45.8 µM. An excerpt: PI: Beverly A. Mock Ph.D.
Laboratory of Cancer Biology and Genetics,
Center for Cancer Research, National Cancer Institute,
National Institute of Health, Bethesda, Maryland
Drug resistance and disease progression are common in multiple myeloma (MM) patients, underscoring the need for new therapeutic combinations. […] We hypothesized that effective combinations would reduce MYC expression and enhance p16 activity. […] These preclinical data identify potentially useful drug combinations for evaluation in drug-resistant MM and reveal potential mechanisms of combined drug sensitivity.
Described herein is the primary MIPE qHTS used to cherrypick compounds. Validated compounds were then further tested for potential synergistic activiy.
[1] Peat TJ, Gaikwad SM, Dubois W, Gyabaah-Kessie N, Zhang S, Gorjifard S, Phyo Z, Andres M, Hughitt VK, Simpson RM, Miller MA, Girvin AT, Taylor A, Williams D, D'Antonio N, Zhang Y, Rajagopalan A, Flietner E, Wilson K, Zhang X, Shinn P, Klumpp-Thomas C, McKnight C, Itkin Z, Chen L, Kazandijian D, Zhang J, Michalowski AM, Simmons JK, Keats J, Thomas CJ, Mock BA. Drug combinations identified by high-throughput screening promote cell cycle transition and upregulate Smad pathways in myeloma. Cancer Lett. 2023 Aug 1;568:216284. doi: 10.1016/j.canlet.2023.216284. Epub 2023 Jun 24. PMID: 37356470; PMCID: PMC10408729.
SEQUENCE No. (e.g., 1, 2, 3, etc.); […] (e.g., Cells, Incubation, Reagent, etc.); VALUE and DESCRIPTION.
1; Cells; 5 uL; white, solid bottom 1536-well Greiner assay plate.
2; Compounds; 23 nL; Kalypsis pin tool (Wako USA) equipped with a 1536-well pin head to transfer to the assay plates.
3; Incubation; 48 hours; 37C incubation.
4; Reagent;5uL; CellTiter Glo (Promega).
5; Detector; 425V; Luminescence; Viewlux PerkinElmer.
NOTES (numbers refer to Sequence numbers above)
1. The cell-based screening methods employed in this study were like those previously published. Briefly, the corresponding myeloma cell lines were screened in 1,536-well plates with 500 cells, 5-uL per well for inhibition of cell viability (assessed by measuring ATP levels with CellTiterGlo).
2. NCATS MIPE 4.0 library of approved and investigational drugs were added using the Kalypsis pin tool. Wells treated with DMSO only for 100% viability and media only wells for 0% viability were used as controls.
3. The assay plates were covered and incubated for 48 hours in a 37C, 5% CO2 incubator with controlled humidity.
4. After 48 hours, CellTilter-GloTM luminescent substrate mix (Promega) reagent was added to the assay plate and plates we incubated for 5 min at room temperature.
5. Signal was measured as median relative luminescence units on a ViewLux (PerkinElmer) multiplate reader.
[1] Heske CM, Davis MI, Baumgart JT, Wilson K, Gormally MV, Chen L, Zhang X, Ceribelli M, Duveau DY, Guha R, Ferrer M, Arnaldez FI, Ji J, Tran HL, Zhang Y, Mendoza A, Helman LJ, Thomas CJ. Matrix Screen Identifies Synergistic Combination of PARP Inhibitors and Nicotinamide Phosphoribosyltransferase (NAMPT) Inhibitors in Ewing Sarcoma. Clin Cancer Res. 2017 Dec 1;23(23):7301-7311. doi: 10.1158/1078-0432.CCR-17-1121. Epub 2017 Sep 12. PMID: 28899971; PMCID: PMC6636827.
`CCc1cnn2c(NCc3ccc[n+]([O-])c3)cc(N3CCCC[C@@H]3CCO)nc12`: the Potency was 33.2 nM (active). Under `Cn1cc(CNCC2CCN(c3ncc(C(=O)NO)cn3)CC2)c2ccccc21` stands 11.8 nM (active); under `CCOc1cc2ncc(C#N)c(Nc3ccc(OCc4ccccn4)c(Cl)c3)c2cc1NC(=O)C=CCN(C)C`, 662 nM (active). Consider `Nc1ccn(C2CO[C@H](CO)O2)c(=O)n1` (stereo not given in full), for which the Potency result is “inactive”. Under `O=C(Nc1cccc(Nc2ncc(Br)c(NCCc3cnc[nH]3)n2)c1)N1CCCC1` stands 5900 nM (active); under `CC(=O)NCC(=O)N1[C@H]2CC[C@H]1c1cc(Nc3ncc(C(F)(F)F)c(NC4CCC4)n3)ccc12`, 1870 nM (active). Take `Cc1cnc(Nc2ccc(N3CCN(C)CC3)cc2)nc1Nc1cccc(S(=O)(=O)NC(C)(C)C)c1`: the Potency was 1660 nM (active). `O=C1NC(=O)[C@@H](c2cn3c4c(cccc24)CCC3)[C@H]1c1c[nH]c2ccccc12`: the Potency is 833 nM (active).

Consider `CC(C)(O)[C@H]1CC[C@@](C)([C@H]2[C@@H](O)C[C@@]3(C)[C@@H]4C[C@H](O[C@@H]5O[C@H](CO)[C@@H](O)[C@H](O)[C@@H]5O)[C@H]5C(C)(C)[C@@H](O[C@@H]6OC[C@@H](O)[C@H](O)[C@@H]6O)CC[C@@]56C[C@@]46CC[C@]23C)O1`, for which the Potency result is “inactive”.

As for `CCC[C@H]1C[C@H](C(=O)N[C@@H]([C@@H]2O[C@@H](SC)[C@@H](O)[C@@H](O)[C@@H]2O)[C@H](C)Cl)N(C)C1`, the Potency entry is “inactive”. `CCOC(=O)N1CCN([N+]([O-])=NOc2ccc([N+](=O)[O-])cc2C#N)CC1`: the Potency is 743 nM (active).

With `CC(=O)OCC(=O)[C@@]1(O)CC[C@H]2[C@@H]3CCC4=CC(=O)CC[C@]4(C)[C@@H]3C(=O)C[C@@]21C`, the Potency result was “inactive”. Take `C[N+](C)([O-])CCNc1ccc(NCC[N+](C)(C)[O-])c2c1C(=O)c1c(O)ccc(O)c1C2=O`: the Potency entry was “inactive”. Take `Nc1ccn(C[C@@H](CO)OCP(=O)(O)O)c(=O)n1`: the Potency result was “inactive”. Take `CC(=O)ON=C1C(c2c(O)[nH]c3cc(Br)ccc23)=Nc2ccccc21`: the Potency is 2640 nM (active). As for `COc1ccc(Nc2nccc(NCCO)n2)cc1`, the Potency result is “inactive”. For the compound `C[C@H](O)[C@@H]1C(=O)N2C(C(=O)O)=C(S[C@@H]3CN[C@H](CNS(N)(=O)=O)C3)[C@@H](C)[C@@H]12`, the Potency result was “inactive”.

Consider `C#CCC(Cc1cnc2nc(N)nc(N)c2n1)c1ccc(C(=O)N[C@@H](CCC(=O)O)C(=O)O)cc1` (stereo not given in full), for which the Potency is 11800 nM (active). In the case of `CC(O)(C#Cc1ccc2c(c1)N(c1nc(N)ncc1Cl)CC2)c1nccs1` (stereo not given), the Potency is 3720 nM (active). In the case of `Cc1cnc(Nc2ccc(CN3CCOCC3)cc2)nc1Nc1cccc(S(=O)(=O)NC(C)(C)C)c1`, the Potency was 1320 nM (active). Regarding `C=C1CCC2[C@](C)(CO)C(O)CC[C@]2(C)C1CC=C1C(=O)OCC1O` (stereo not given in full), the Potency result is “inactive”. On to `C[C@H](NC(=O)C(C#N)=Cc1cccc(Br)n1)c1ccccc1`, for which the Potency is 2090 nM (active). For the compound `CC(C)(C)[N+]([O-])=Cc1ccc(S(=O)(=O)O)cc1S(=O)(=O)O`, the Potency result is “inactive”. Next, `CCNC(=O)Nc1ccc(-c2nc3c(c(N4CCOC[C@H]4C)n2)CCN(C2COC2)C3)cc1`: 935 nM (active).

Regarding `CC(=O)N[C@H]1[C@@H]([C@H](O)[C@H](O)CO)OC(C(=O)O)=C[C@@H]1N=C(N)N`, the Potency result is “inactive”. With `OC[C@@H](O)[C@@H](O)[C@H](O)[C@@H](O)CO`, the Potency entry is “inactive”. With `COc1ccc2c(c1OC)C(=O)OC2[C@H]1c2c(cc3c(c2OC)OCO3)CCN1C` (stereo not given in full), the Potency was 235 nM (active). As for `CC1(C)[C@H](O[C@H]2O[C@H](C(=O)O)[C@@H](O)[C@H](O)[C@H]2O[C@@H]2O[C@H](C(=O)O)[C@@H](O)[C@H](O)[C@H]2O)CC[C@@]2(C)[C@H]1CC[C@]1(C)[C@H]2C(=O)C=C2[C@H]3C[C@@](C)(C(=O)O)CC[C@]3(C)CC[C@]21C`, the Potency result is “inactive”. For the compound `CC(=O)SCC(Cc1ccccc1)C(=O)NCC(=O)OCc1ccccc1` (stereo not given), the Potency is 1050 nM (active). In the case of `C#C[C@]1(O)CC[C@@H]2[C@@H]3CCc4cc(O)ccc4[C@H]3CC[C@@]21C`, the Potency is 18700 nM (active). Regarding `Cc1cc(O)c2c(c1)C(=O)c1cccc(O)c1C2=O`, the Potency entry was “inactive”. On to `Cc1cc(-c2nnc3n2CCCCC3)c(C)n1-c1ccccc1`, for which the Potency entry is “inactive”. On to `CC(C)C[C@H](NC(=O)CNC(=O)c1cc(Cl)ccc1Cl)B1OC(=O)CC(CC(=O)O)(C(=O)O)O1` (stereo not given in full), for which the Potency is 29.6 nM (active). As for `COC1=C(OC)C(=O)C(CC=C(C)CCC=C(C)CCC=C(C)CCC=C(C)CCC=C(C)CCC=C(C)CCC=C(C)CCC=C(C)CCC=C(C)CCC=C(C)C)=C(C)C1=O`, the Potency entry was “inactive”.

As to `CC1(C)CC(O)CC(C)(C)N1[O]`, the Potency entry was “inactive”. With `CN1CCCN(C(=O)c2cccc(-c3ccc(C=C4C(=O)Nc5ccc(Cl)cc54)o3)c2)CC1`, the Potency was 8330 nM (active). For the compound `COc1ccc(CCC(=O)c2c(O)cc(O[C@@H]3O[C@H](CO)[C@@H](O)[C@H](O)[C@@H]3O[C@@H]3O[C@@H](C)[C@H](O)[C@@H](O)[C@@H]3O)cc2O)cc1O`, the Potency was 9350 nM (active).

Regarding `Cc1ncc(-c2ccnc(Nc3ccc(S(C)(=O)=O)cc3)n2)n1C(C)C`, the Potency is 2350 nM (active). Regarding `CNC(=O)Nc1ccc(-c2nc(N3CC4CCC(C3)O4)c3cnn(C4CCC5(CC4)OCCO5)c3n2)cc1`, the Potency is 10.5 nM (active). In the case of `C[C@H]1[C@@H](OC(=O)CCC(=O)O)O[C@@H]2O[C@@]3(C)CC[C@@H]4[C@H](C)CC[C@@H]1[C@@]24OO3`, the Potency was 2350 nM (active).
